Measured values published in PubChem BioAssay AID493073 (Broad Institute, 2011).
About 810 (68%) of roughly 1,200 compounds were called active. So high a share suggests a set chosen from earlier hits. A selection follows. Results with a measured potency or affinity are listed apart. A number with no mark means an inactive call. How the calls were made is not given here.

experiment: TRPM1 promoter luciferase signal decrease, dose response, MITF inhibitor project, cell-based, SK-MEL-5, cherry-picked, set 3 (AID 493073); conditions: SK-MEL-5 TRPM1 promoter luciferase, 24 h; series mostly up to 35 µM; activity change, negative = inhibition: at the top concentration

Row | SMILES | activity change, negative = inhibition [%]
1 | Cc1ccc(NC(=O)Cc2noc3ccccc23)cc1 | 101
2 | C=CCNC(=O)c1ccc2nc(Cc3ccc(OC)cc3)oc2c1 | 19.8
3 | Cc1c(C(=O)Nc2ccc(S(=O)(=O)N(C)C3CCN(C)CC3)cc2)oc2c(Cl)cccc12 | -97.5
4 | c1ccc(CSc2nnc(-c3ccco3)n2Cc2ccco2)cc1 | 75.4
5 | Cc1cccc(NC(=O)Cc2ccc(Br)cc2)n1 | 117
6 | O=C(NC1CC1)C1CCN(S(=O)(=O)c2ccc(Cl)c([N+](=O)[O-])c2)CC1 | -67.9
7 | CN(c1ccc(O)cc1)c1nc(O)c(C2=c3ccccc3=NC2=O)s1 | 116
8 | CCOC(=O)c1cc(-c2ccc(OC)cc2)n[nH]1 | 78
9 | COc1c(C)cccc1C(=O)Nc1ccc(N2CCN(S(C)(=O)=O)CC2)cc1 | -65.2
10 | Cc1ccc2oc(Nc3nc(C)c(C)c(C)n3)nc2c1 | 28.3
11 | Cc1c(OCC(=O)NC2CC(C)(C)NC(C)(C)C2)ccc2c1oc(=O)c1ccccc12 | -99.4
12 | O=C1c2ccccc2C(=O)N1CCSc1ccccc1 | 102
13 | COc1cc(OC)cc(C(=O)Nc2ccc3c(c2)OCCO3)c1 | 98.8
14 | CN(C)CCNC(=O)/C(=C/c1ccc(-c2ccc(Cl)cc2)o1)NC(=O)c1ccccc1 | -96.9
15 | CN(C)/C=N/c1ncc(C(=O)c2ccccc2)s1 | 55.9
16 | C(=N\Nc1cc(N2CCCCC2)ncn1)/c1ccco1 | -23.1
17 | COc1ccc(-c2csc(N(C)C(=O)c3ccco3)n2)cc1 | 74
18 | Cc1csc(N/N=C/c2ccc([N+](=O)[O-])cc2)n1 | 61
19 | CC(=O)c1sc(N/N=C\c2ccc(N(C)C)cc2)nc1C | 82.6
20 | O=C(/C=C/c1ccccc1Cl)NC1CCCCC1 | -21.5

Row | SMILES | activity change, negative = inhibition [%]
21 | N#C/C(=C\c1cccs1)C(=O)NCC1CCCO1 (stereo not given) | 116
22 | N#C/C(=C\c1c[nH]c2ccccc12)C(=O)NC1CC1 | 85.3
23 | CCC1CCCCN1CCCNC(=O)c1cn(CC)c2ccc(S(=O)(=O)N(C)C3CCCCC3)cc2c1=O (stereo not given) | -22.7
24 | O=C(Cn1nnc(-c2ccccc2Cl)n1)N1CCCCC1 | -1.19
25 | COc1ccc(CCC(=O)N2CCc3ccccc32)cc1 | 67.5
26 | Cc1ccc(C(=O)NC2=NCCS2)cc1Cl | 71.2
27 | Cc1ccc(C(=O)Nc2ccccc2Cl)cc1 | 54.6
28 | COc1ccc2c(c1OC)C(=O)N(c1ccc(C)cc1)C2 | 52.1
29 | ClC1(Cl)CC1CSc1nnc(-c2ccncc2)o1 (stereo not given) | 83
30 | CCC(=O)NCCc1nc2cc(NC(=O)c3cccc([N+](=O)[O-])c3)ccc2n1C | 51.1
31 | O=C(Nc1nnc(Cc2ccccc2)s1)c1ccccc1 | 68.1
32 | CC1(C)Cc2c(sc(NC(=O)Nc3ccccc3)c2C(N)=O)CO1 | 69.1
33 | COC(=O)c1c(NC(=O)c2nc3ccccc3s2)sc2c1CC(C)(C)NC2(C)C | -108
34 | CCC(=O)Nc1cc(C(=O)OCC(=O)c2ccccc2Cl)ccc1C | 76.3
35 | N#Cc1cnn2cc(CCN3CCOCC3)c(-c3ccc(F)cc3)nc12 | 10.1
36 | CC(C)N1C(=O)S/C(=C\c2ccc(-c3ccc(Cl)c(C(=O)O)c3)o2)C1=O | 7.32
37 | OCC1CCCC(n2cnc3c(=S)nc[nH]c32)O1 (stereo not given) | 13.4
38 | O=C(Nc1ccccc1Cl)Nc1cccc2cccnc12 | 68
39 | O=C(c1cc2ccccc2oc1=O)N1CCN(c2ncccn2)CC1 | 67.3
40 | CCOc1ccc(C(=O)N2CCc3ccccc32)cc1 | 38.1

Row | SMILES | activity change, negative = inhibition [%]
41 | O=C(NCCNc1ccccc1[N+](=O)[O-])c1cc(F)c(F)cc1Cl | -57.4
42 | Cc1cc2oc3ccc(NCCC4CCCN4C)cc3c(=O)c2cc1C (stereo not given) | -104
43 | CS(=O)(=O)c1ccc2nc(NC(=O)c3ccccc3)sc2c1 | 12.7
44 | CC1Cc2ccccc2N1C(=O)c1ccc(Br)o1 (stereo not given) | 81.6
45 | COc1ccc(C(=O)CCNc2ccc(F)cc2)cc1 | 85.6
46 | CCNC(=O)CC1C(=O)N(c2ccc(F)cc2)C(=O)N1CCc1ccc(OC)cc1 (stereo not given) | 15.2
47 | CCN1CCN(c2ccc(S(=O)(=O)N3CCCCC3)cc2NC(=O)/C=C/c2cccc(OC)c2OC)CC1 | -98
48 | Cc1ccccc1C(=O)O/N=C(\N)c1ccc([N+](=O)[O-])cc1 | 13
49 | Cc1ccc(NC(=O)c2ccccc2)cc1 | 80.8
50 | N/C(=N\OC(=O)c1ccc([N+](=O)[O-])cc1)c1ccc(Br)cc1 | 95.2
51 | COc1ccccc1N1CCN(/N=C/c2ccc([N+](=O)[O-])cc2)CC1 | -13.3
52 | O=C(Nc1ccc(-c2cn3c(n2)SCC3)cc1)c1ccco1 | 56
53 | Cc1ccc(CC(=O)Nc2ccc(Cl)cn2)cc1 | 56.5
54 | O=C(N/N=C/C=C/c1ccccc1)c1ccccn1 | 94.3
55 | CC(=O)COc1ccc2cc(-c3ccccc3)c(=O)oc2c1 | 59.7
56 | O=C(NC1=NCCS1)c1ccc(Cl)c(Cl)c1 | 44.6
57 | COc1ccc(NC(=O)C2COc3ccccc3O2)cc1 (stereo not given) | -82.9
58 | Cc1ccc(Nc2nnc(-c3ccccc3N)o2)cc1C | 94.4
59 | COCc1cc(C)nc2sc(C(=O)Nc3cccc(OC)c3)c(N)c12 | -17
60 | COc1ccc(/C=C/C(=O)NC(=S)N2CCN(c3ccccc3OC)CC2)cc1 | 69.5
